Test results taken from PubChem BioAssay (NCI).
About 83,000 compounds went through this panel and 20% of them were active in at least one assay; those are over-represented in the sample as a whole.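 Step 1: grow cells in 96-well plates. Step 2: add test compound at a single concentration. Step 3: incubate 48 h. Step 4: record percent growth.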 Unmarked numbers belong to inactive results. The source made the active and inactive calls. How the source made its calls: active means growth percent below 10; inactive means the rest.

How the values were obtained:
Assay in all cases: NCI-60 one-dose screen, 48 h (100 = growth as untreated, 0 = no growth, -100 = all killed)
HT29 colon = details: 10 µM unless noted
SNB-75 CNS = details: 10 µM unless noted
SNB-19 CNS = details: 10 µM unless noted
U251 CNS = details: 10 µM unless noted
PC-3 prostate = details: 10 µM unless noted
SK-MEL-5 melanoma = details: 10 µM unless noted
UACC-62 melanoma = details: 10 µM unless noted
LOX IMVI melanoma = details: 10 µM unless noted
SK-MEL-28 melanoma = details: 10 µM
SK-MEL-2 melanoma = details: 10 µM unless noted

Compound | growth (HT29 colon) | growth (SNB-75 CNS) | growth (SNB-19 CNS) | growth (U251 CNS) | growth (PC-3 prostate) | growth (SK-MEL-5 melanoma) | growth (UACC-62 melanoma) | growth (LOX IMVI melanoma) | growth (SK-MEL-28 melanoma) | growth (SK-MEL-2 melanoma)
CN(C)c1ccc(N=Cc2ccc(N3CCOCC3)cc2)cc1 | 84.2% | 81.3% | 90.9% | 46.6% | 54.1% | 82% | 84.8% | 74.3% | 114% | 67.2%
O=C(/C=C/c1ccc(C(F)(F)F)cc1)c1ccc(Nc2nc(NCCO)nc(N3CCOCC3)n2)cc1 | 7.26% (active) | 40.1% | 39.5% | -51.3% (active) | 25.3% | 46.3% | 56% | 3.82% (active) | 94.1% | 109%
Nc1n[nH]c2ccc([C@@H]3Nc4ccc5[nH]ncc5c4[C@H]4[C@H]5CCC(C5)[C@H]43)cc12 | 2.25% (active) | 11.4% | 33.4% | 20.1% | 25.6% | 16.9% | 40.5% | 14.7% | 57.7% | 29.5%
CCOC(=O)c1cnc2ccc(Cl)cc2c1NCCCN(C)C | 27.3% | 35.6% | 24.5% | 8.33% (active) | 25.7% | -50.8% (active) | -15.6% (active) | 1.24% (active) | 50.1% | -0.411% (active)
COc1ccc(Nc2cc(C)nc(NCc3ccccc3)n2)cc1 | 11% | 49% | 57.1% | 15.8% | 28.1% | 61.9% | 69.3% | -57.5% (active) | 63.9% | 31.1%
O=C(Nc1ccc(F)cc1F)c1cc(Cl)ccc1O | 31.4% | -8.57% (active) | 16.2% | 3.34% (active) | 6.06% (active) | -67.5% (active) | 7.39% (active) | 14.5% | 25.3% | -25.6% (active)
O=C(NC1CCN(Cc2ccccc2)CC1)c1cc(C(=O)NC2CCN(Cc3ccccc3)CC2)cc(C(=O)NC2CCN(Cc3ccccc3)CC2)c1 | 75% | 68% | 85.7% | 72.4% | 74.4% | 85.2% | 84.9% | -69.6% (active) | 95.6% | 73.6%
COc1cc(/C=C/C(=O)c2ccc(Nc3nc(NCCO)nc(N4CCOCC4)n3)cc2)cc(OC)c1OC | 5.79% (active) | 10.4% | 30.5% | 14.6% | 31% | 10.5% | -31.7% (active) | 11.1% | 48.4% | 50.6%
COc1ccc(C2C3=C(COC3=O)N(CCO)c3cc4c(cc32)CCC4)cc1OC (stereo not drawn) | -3.07% (active) | -28% (active) | 27.8% | 20% | 23.4% | 28% | 36.7% | 44% | – | –
COc1ccc(Cn2c(Br)c3c(c2Br)-c2nc(N)sc2CC3)cc1 | 16.8% | 38.2% | 66.9% | 36.5% | 56.6% | 15.1% | 27.5% | 35.7% | 46.1% | 22%
N#C/C(=C\c1c(-c2ccccc2)[nH]c2ccccc12)C(=O)c1ccccc1 | 16.4% | 16.8% | 44.5% | 43.3% | 44.5% | 21.6% | 36.3% | 54.2% | 55.4% | 47.8%
O=c1c2cc(F)ccc2sc2c(Nc3ccncc3)nc3ccccc3c12 | -58.1% (active) | 56.5% | 25.5% | -33% (active) | -10.7% (active) | 75% | 66.7% | -66.7% (active) | 87.7% | 99.5%
COc1cc(C#N)cc2[nH]c(=O)oc12 | 106% | 71.9% | 106% | 92.4% | 102% | 96.7% | 113% | 111% | 107% | 106%
Cc1nc2ccccc2c(/C=C/c2ccc(F)cc2)c1C(N)=O | 115% | 85.4% | 99.2% | 98.1% | 89.1% | 95.9% | 96.1% | 96.4% | 117% | 105%
COc1ccc(-n2c(C(O)c3ccccc3)n[nH]c2=S)cc1 (stereo not drawn) | 113% | 89.6% | 99.7% | 91.2% | 120% | 107% | 88.2% | 91.4% | 115% | 96.7%
O=c1[nH]nnc2c1ncn2C1OC(CO)C(O)C1O (stereo not drawn) | 50.4% | 44.8% | 105% | 97.7% | 50.6% | 91.8% | 58% | 22.6% | 102% | 6% (active)
CC(C)c1ccc(S(=O)(=O)NC(=O)NC2CCCC2)cc1 | 108% | 101% | 100% | 101% | 99.9% | 101% | 94.7% | 97.7% | 103% | 110%
CCOc1cc2c(cc1OCC)C(c1cc(C)c(O)c(C)c1)NCC2 (stereo not drawn) | 98% | 95.3% | 101% | 94% | 82% | 99.9% | 91.3% | 99.6% | 107% | 98.3%
Clc1ccc(Oc2ccc(Nc3ncnc4onc(-c5ccccc5)c34)cc2)c(Cl)c1 | 84.2% | 83.5% | 106% | 102% | 94.2% | 93.4% | 81% | 98.4% | 102% | 104%
COC(=O)c1ccc(NC(=O)CSc2nc3ccccc3c(=O)n2-c2ccccc2)cc1 | 108% | 92.1% | 99.3% | 102% | 103% | 94% | 96.3% | 98.4% | 113% | 105%
c1ccc(CNc2nc(Nc3ccccc3)nc3ccccc23)cc1 | 54.5% | -6.23% (active) | 47.3% | 29.6% | 19.5% | 54.8% | 27.1% | 59.6% | -35.1% (active) | 21.8%
NCCNc1nc2ccccc2c2c(=O)c3cc(F)cc(Cl)c3sc12 | -64.3% (active) | 44.6% | 81.4% | -84.3% (active) | -70.4% (active) | 85.5% | 44.8% | -92.1% (active) | -89.8% (active) | 99.1%
CCCCC1COc2cccc3c2N1C=C/C3=C\C(=O)N(C)c1ccccc1 (stereo not drawn) | 49.7% | 72.1% | 52.3% | 33.9% | 51.2% | 13.4% | 36% | 51.2% | 75% | 71.1%
O=C(Nc1ccsc1C(=O)NC1CCCCC1)c1ccc(F)cc1 | 92.9% | 85.2% | 98.8% | 101% | 67.9% | 105% | 103% | 97.7% | 96.4% | 121%
O=C(c1ccccc1)N(C(=S)NCCc1ccc(Cl)cc1)c1ccc(Cl)cc1 | 37.6% | 74.8% | 59.3% | 47.8% | 66.2% | 67.2% | 76.8% | -16.6% (active) | 42.8% | 40.7%
O=C(c1nc2ccccc2[nH]1)C1C(c2cccc([N+](=O)[O-])c2)C2CC3CCCCC3N2[C@@]12C(=O)Nc1cc(Cl)ccc12 (stereo partly drawn) | 13.5% | 15.1% | 39.1% | 32.4% | 19.6% | 45.4% | 33.5% | 19.7% | 55.3% | 41.4%
CCOC(=O)c1sc(-c2ccc(OS(=O)(=O)c3ccccc3[N+](=O)[O-])c(C=O)c2)nc1C | 110% | 73.4% | 76.1% | 43% | 70% | -57.3% (active) | 64% | -6.91% (active) | 79.4% | 86.6%
COc1nccc2cc3c(=O)n4c(cc5ccccc54)c(=O)n3c12 | 112% | 89.2% | 108% | 101% | 87.8% | 96.6% | 101% | 97.1% | 109% | 94.3%
